# PPARg SRC-3 ag: promotes SRC-3 coactivator recruitment by human PPARgamma; biochemical PPARgamma/SRC-3 coactivator recruitment assay; AID 731; P37231; actives 0.26% (n = 200,000); activation, % at 8 µM; in the data active = activation above about 23%;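 also: 0% = DMSO and 100% = reference agonist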
# Target sequence (P37231 whole entry, looked up): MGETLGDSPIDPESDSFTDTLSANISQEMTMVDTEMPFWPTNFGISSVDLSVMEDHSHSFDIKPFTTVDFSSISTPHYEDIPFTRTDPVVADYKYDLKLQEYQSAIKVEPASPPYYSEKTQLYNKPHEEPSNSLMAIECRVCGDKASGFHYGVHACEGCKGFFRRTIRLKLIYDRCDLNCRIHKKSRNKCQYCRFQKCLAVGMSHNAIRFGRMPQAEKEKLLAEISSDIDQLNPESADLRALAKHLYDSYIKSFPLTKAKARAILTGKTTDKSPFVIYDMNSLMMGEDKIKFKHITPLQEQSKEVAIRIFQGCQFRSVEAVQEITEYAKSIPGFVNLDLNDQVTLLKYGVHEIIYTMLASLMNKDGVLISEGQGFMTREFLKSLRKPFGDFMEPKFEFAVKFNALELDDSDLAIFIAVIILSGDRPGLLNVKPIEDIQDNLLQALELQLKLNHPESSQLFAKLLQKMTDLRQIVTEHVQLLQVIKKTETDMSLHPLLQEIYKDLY
# SRC1 TRFRET art: counter-screen for PPARgamma SRC-1 recruitment agonists: TR-FRET artefact | TR-FRET ratio at 8 µM | AID 1051 | actives 0.34% (n = 99,000) | TR-FRET detection artefact counter-screen, emission ratio; hits give high values; in the data active = TR-FRET ratio above about 2300
# PPARg SRC-2 ag: agonists of SRC-2 recruitment by human PPARgamma. P37231. PPARgamma LBD-SRC-2 recruitment, biochemical. activation, % at 8 µM. actives 0.34% (n = 200,000). AID 1032; in the data active = activation above about 22%;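 also: 0% = vehicle and 100% = reference agonist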
# SRC3 TRFRET art: TR-FRET artefact, counter-screen to PPARgamma/SRC-3 agonist assay; PPARgamma/SRC-3 format; hits give high values; TR-FRET ratio at 8 µM; actives 0.39% (n = 99,000); AID 1048
# PPARg SRC-1 ag: PPARgamma-driven SRC-1 recruitment agonism | activation, % at 8 µM | actives 0.41% (n = 200,000) | PPARgamma-SRC-1 coactivator recruitment biochemical assay; in the data active = activation above about 19%;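 also: 0% = DMSO and 100% = reference agonist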
# SRC2 TRFRET art: TR-FRET artefact, counter-screen to PPARgamma/SRC-2 agonist assay. hits give high values. TR-FRET ratio at 8 µM. actives 0.4% (n = 200,000). AID 1049
# PPARg SRC2 ag: human PPARgamma SRC-2 recruitment agonism, confirmation | biochemical SRC-2 recruitment by PPARgamma | actives 52% (n = 790) | shares compounds with PPARg SRC-3 ag | activation, % at 8 µM; in the data active = activation above about 22%;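 also: 0% = vehicle alone and 100% = reference agonist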
# PPARg SRC1 ag: human PPARgamma SRC-1 recruitment agonism, confirmation; activation, % at 8 µM; PPARgamma–SRC-1 coactivator recruitment biochemical assay; shares compounds with PPARg SRC-3 ag; actives 43% (n = 790); in the data active = activation above about 20%;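 also: 0% = vehicle wells and 100% = reference agonist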
# PPARg SRC3 conf: human PPARgamma SRC-3 recruitment agonism, confirmation. shares compounds with PPARg SRC-3 ag. biochemical PPARgamma-SRC-3 coactivator recruitment, agonist mode. activation, % at 8 µM. actives 29% (n = 790). AID 1301; in the data active = activation above about 24%;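 also: 0% = vehicle wells and 100% = reference agonist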
# * marks the source's active call; other numbers are inactive results; . = no result given. An excerpt weighted towards active compounds, which were near 0.9% of everything screened. Rule as the data show it, unless noted: active = TR-FRET ratio above about 2000; inactive = the rest.
SMILES,PPARg SRC-3 ag,SRC1 TRFRET art,PPARg SRC-2 ag,SRC3 TRFRET art,PPARg SRC-1 ag,SRC2 TRFRET art,PPARg SRC2 ag,PPARg SRC1 ag,PPARg SRC3 conf
CC(SCC(=O)NC12CC3CC(CC(C3)C1)C2)C(=O)O (stereo not given),3,2061,0,1581,1,1529,.,.,.
CC(=O)c1cccc(NC(=O)C2CCN(S(=O)(=O)c3ccccc3)CC2)c1,14,.,13,.,2,1722,.,.,.
N#Cc1cc(C(=O)c2cc(Br)ccc2O)cn(Cc2ccccc2)c1=O,8,2306,14,1805,31*,1955,27*,23*,18
COc1ccc(N(CN2C(=O)C3CC=CCC3C2=O)C(=O)c2ccco2)cc1 (stereo not given),12,.,5,.,19*,1738,5,3,2
Cc1cc(C(=O)N/N=C/c2ccc(O)c([N+](=O)[O-])c2)n[nH]1,8,2220,9,1716,4,1578,.,.,.
Cc1cc(C)cc(CSCC(=O)N/N=C/c2ccc(OCC(=O)NCc3ccco3)cc2)c1,25*,.,11,.,8,1568,2,0,1
COc1ccc(NC(=O)COc2ccc(C(=O)NC3CCCc4ccccc43)cc2OC)cc1 (stereo not given),4,1728,5,1416,0,1630,.,.,.
O=C(O)c1cc(-c2ccc3c(c2)OCO3)nc2ccc(Br)cc12,23*,2873*,31*,2538*,33*,2330*,9,1,8
O=C(CSc1ncnc2c1oc1ccccc12)Nc1cccc(F)c1,43*,.,22*,.,25*,1746,30*,24*,20
CCn1cc(SCC(=O)N2CCOCC2)c2ccccc21,9,.,9,.,1,1544,.,.,.
COC(=O)c1c(Cl)c2n3ccccc3c(C)c(-c3ccccc3)c-2c1C(=O)OC,11,2328*,24*,2198*,18,2016*,1,3,3
COc1ccc(Nc2nc(N)nc(CN3CCN(c4ccc(F)cc4)CC3)n2)cc1,5,2427*,10,1573,24*,1746,5,3,3
N#Cc1ccc(-c2ccc(F)cc2)nc1SCC(=O)Nc1sc2c(c1C#N)CCC2,9,.,2,.,20*,1696,21,10,10
CCSc1nnc(-c2ccccc2SC)o1,11,2385*,19,1975,20*,2020*,27*,20*,18
CCC1(CC)NC(=O)N(CC(=O)N2N=C(c3ccc(Cl)cc3)CC2c2ccco2)C1=O (stereo not given),3,1660,-7,1458,2,1377,.,.,.
O=C(CN1CCCC(O)C1)N1c2ccccc2Sc2ccc(C(F)(F)F)cc21 (stereo not given),8,.,3,.,10,1597,.,.,.
Cn1c(=O)cc(SCC(=O)Nc2cccnc2)c2ccccc21,93*,.,62*,.,66*,3288*,28*,17,18
CC(=O)C1=C(O)C(=O)N(c2nccs2)C1c1ccccc1 (stereo not given),16,.,27*,.,10,1601,22*,16,13
Cn1c(=O)cc(SCC(=O)NCC2CCCO2)c2ccc(Cl)cc21 (stereo not given),112*,.,90*,.,63*,2967*,43*,28*,29*
CC(=O)CSc1nc(N)c(C#N)c(-c2cccs2)c1C#N,-4,.,-2,.,1,1500,.,.,.
CCc1cc2cc(C(=O)Nc3ccc(F)cc3)sc2s1,21,.,39*,.,15,2237*,25*,17,15
O=c1oc2cc(O)c(Cl)cc2c2ccccc12,54*,3291*,102*,4295*,59*,4246*,55*,34*,39*
CCOc1ccc(C(=O)C[n+]2ccccc2C)cc1,0,1907,3,1824,6,1600,.,.,.
O=C(CN1CCCN(Cc2ccc(F)cc2Cl)C1=O)NC1CCCC1,9,1706,10,1633,0,1618,.,.,.
CCOC(=O)c1c(-c2ccccc2)csc1NC(=O)c1ccc(S(=O)(=O)N2CC(C)OC(C)C2)cc1 (stereo not given),-1,.,-6,.,-3,1345,.,.,.
SMILES,PPARg SRC-3 ag,SRC1 TRFRET art,PPARg SRC-2 ag,SRC3 TRFRET art,PPARg SRC-1 ag,SRC2 TRFRET art,PPARg SRC2 ag,PPARg SRC1 ag,PPARg SRC3 conf
CCOC(=O)N1CCN(C(=O)c2cc3c(s2)-c2ccccc2OC3)CC1,38*,.,13,.,20*,1847,8,9,4
Cc1cccc(-n2c(=S)[nH]c3sc4c(c3c2=O)CCc2ccccc2-4)c1,21,2821*,36*,2699*,26*,2315*,34*,22*,24*
CN(C)/C=C/C(=O)c1cc(N2CCOCC2)ccc1[N+](=O)[O-],-3,1954,2,1483,0,1702,.,.,.
O=C(Nn1c(-c2ccccc2)nc2ccccc2c1=O)c1ccco1,3,.,5,.,8,1556,.,.,.
O=C(O[C@@H]1OC2COC(=O)c3cc(O)c(O)c(O)c3-c3c(cc(O)c(O)c3O)C(=O)O[C@@H]([C@H]1O)[C@@H]2O)c1cc(O)c(O)c(O)c1,10,1985,24*,1701,20,1547,8,7,2
COc1ccc2c(c1)O[C@@H](c1cccc(C(F)(F)F)c1)[C@H](OC(=O)N[C@H]1CCCc3ccccc31)C2=O,1,1778,25*,1457,10,1831,1,6,0
N#Cc1c(-c2ccccc2Cl)cc(-c2ccccc2)[nH]c1=S,6,1755,3,1776,8,1570,.,.,.
Cc1ccsc1/C=N/n1c(-c2ccncc2)n[nH]c1=S,11,2051,9,1667,8,1556,.,.,.
Cn1c(=O)c2[nH]c(-c3ccccc3Cl)c(O)c2n(C)c1=O,2,1667,1,1751,-6,1382,.,.,.
COc1ccc(S(=O)(=O)N2CC(O)CC2C(=O)OCc2nc3sc(C)c(C)c3c(=O)[nH]2)cc1 (stereo not given),2,1680,-10,1467,-5,1462,.,.,.
Cc1ccc([N+](=O)[O-])cc1NC(=O)C(C)NS(=O)(=O)c1ccc(F)cc1 (stereo not given),5,1827,9,1533,6,1578,.,.,.
O=C(COc1ccc([N+](=O)[O-])cc1)NC(C(=O)O)C(O)c1cccc([N+](=O)[O-])c1 (stereo not given),-2,1672,-4,1434,-1,1421,.,.,.
Cc1ccc(C)c(NC(=O)Cn2cnc3c(oc4ccccc43)c2=O)c1,0,2005,-2,1421,4,1749,.,.,.
O=C(c1ccco1)N1N=C(c2ccc(Br)cc2)CC1(O)C(F)(F)F (stereo not given),13,2287,15,1800,23*,2022*,15,14,13
COc1ccc2c(c1)nc(SCC(=O)c1ccc(Br)s1)n2C,22,.,28*,.,16,1815,39*,27*,28*
COc1ccc(-c2nc(SCC(=O)NC3CCCC3)c(-c3ccc(OC)cc3)[nH]2)cc1,10,1827,24*,1994,7,1685,1,2,-1

# Screening data from PubChem.
